# The panel holds about 79,000 compounds, 15% with a hit somewhere; the sample as a whole holds those more often. A number with no mark means an inactive call. Activity calls are given as the source filed them. Cut-off read from the data, not from the text of the source: active = growth inhibition above about 70%; inactive = the rest.
# Assays:
# [1] = NCI Yeast Anticancer Drug Screen. Data for the rad52 strain (AID 147);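 note: 0% = growth of vehicle-treated control cultures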; conditions: S. cerevisiae rad52 mutant growth inhibition, hits give high values
# Summary of the method: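 Inhibition of yeast growth, referenced to vehicle controls, was the measured output for a strain with defective DNA damage repair.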
# [2] = NCI Yeast Anticancer Drug Screen. Data for the wt1 strain (AID 149);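 note: 0% = growth of vehicle-treated wt1 cultures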; conditions: S. cerevisiae wt1 strain (SPY 50644) growth inhibition, hits give high values
# Summary of the method: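 Growth inhibition read against vehicle controls after compound exposure of the wt1 yeast strain.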
# [3] = NCI Yeast Anticancer Drug Screen. Data for the rad50EPP+ strain (AID 151);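 note: 0% = growth of vehicle-treated control cultures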; conditions: S. cerevisiae rad50 mutant strain, hits give high values
# Summary of the method: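 Genetically defined yeast (rad50EPP+, DNA damage repair alteration) is grown with compound, and inhibition of growth is expressed relative to vehicle-treated controls.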
# [4] = NCI Yeast Anticancer Drug Screen. Data for the mgt1 strain (AID 153); conditions: S. cerevisiae mgt1 mutant growth inhibition, hits give high values
# Summary of the method: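 In the mgt1 strain, test compounds were added and growth inhibition was determined relative to vehicle-treated controls.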
# [5] = NCI Yeast Anticancer Drug Screen. Data for the rad50 strain (AID 155);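 note: 0% = growth of vehicle-only cultures of the same strain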; conditions: S. cerevisiae rad50 strain growth inhibition, hits give high values
# Summary of the method: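 Readout: growth inhibition relative to vehicle-treated cultures. Compound exposure was carried out in a genetically defined yeast strain deficient in DNA damage repair.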
# [6] = NCI Yeast Anticancer Drug Screen. Data for the mec2-1 strain (AID 157); conditions: S. cerevisiae mec2-1 strain, hits give high values
# Summary of the method: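 Each compound was tested on mec2-1 yeast, a strain altered in DNA damage repair or cell cycle control. Growth inhibition is reported relative to vehicle.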
# [7] = NCI Yeast Anticancer Drug Screen. Data for the rad14 strain (AID 159);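 note: 0% = growth of vehicle-treated control cultures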; conditions: S. cerevisiae rad14 strain growth inhibition, hits give high values
# Summary of the method: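 Growth inhibition vs vehicle controls; genetically altered yeast strain (DNA damage repair defect) treated with test compounds.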
# [8] = NCI Yeast Anticancer Drug Screen. Data for the sgs1 mgt1 strain (AID 161);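 note: 0% = growth of cultures given vehicle only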; conditions: S. cerevisiae sgs1 mgt1 strain, hits give high values
# Summary of the method: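 Genetically altered yeast, compound exposure, growth inhibition relative to vehicle.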
# [9] = NCI Yeast Anticancer Drug Screen. Data for the CLN2oe strain (AID 163);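 note: 0% = growth of vehicle-only control cultures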; conditions: S. cerevisiae CLN2oe strain, hits give high values
# Summary of the method: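 First, the altered yeast strain was treated with each compound; second, its growth was measured; finally, inhibition was derived by comparison with vehicle controls.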
# [10] = NCI Yeast Anticancer Drug Screen. Data for the cln2 rad14 strain (AID 165);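 note: 0% = growth equal to vehicle treated cultures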; conditions: S. cerevisiae cln2 rad14 strain, hits give high values
# Summary of the method: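 Test compounds were added to cln2 rad14 yeast cultures; inhibition of growth was then determined by comparison with vehicle treatment.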
# [11] = NCI Yeast Anticancer Drug Screen. Data for the bub3 strain (AID 167); conditions: S. cerevisiae bub3 mutant strain, hits give high values
# Summary of the method: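 Readout: yeast growth inhibition, expressed relative to vehicle-only wells. The test organism is a mutant strain from a panel with lesions in DNA repair or checkpoint genes.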
# [12] = NCI Yeast Anticancer Drug Screen. Data for the wt2 strain (AID 169);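 note: 0% = growth of vehicle-treated yeast cultures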; conditions: S. cerevisiae wt2 strain growth inhibition, hits give high values
# Summary of the method: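 The panel's yeast strains carry defined changes in DNA repair or cell cycle genes. Each strain is grown with compound, and growth loss is scored relative to vehicle.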
# [13] = NCI Yeast Anticancer Drug Screen. Data for the sgs1 strain (AID 173);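 note: 0% = growth of vehicle-only control cultures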; conditions: S. cerevisiae sgs1 mutant, hits give high values
# Summary of the method: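 Vehicle-treated cultures served as reference for growth inhibition of a yeast strain altered in DNA damage repair or cell cycle control after compound exposure.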
# [14] = NCI Yeast Anticancer Drug Screen. Data for the mlh1 rad18 strain (AID 175); conditions: S. cerevisiae mlh1 rad18 strain growth inhibition, hits give high values
# Summary of the method: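 Inhibition values reflect reduced growth of mutant yeast versus vehicle-treated controls following compound exposure; the mutations affect DNA damage repair.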
# [15] = NCI Yeast Anticancer Drug Screen. Data for the rad18 strain (AID 177); conditions: S. cerevisiae rad18 mutant growth inhibition, hits give high values
# Summary of the method: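 Steps: expose repair-mutant yeast to compound; measure growth; express as inhibition relative to vehicle control.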
# [16] = at 5.0 µM (retest, dose inferred, filed as 0.5)
# [17] = at 50.0 µM (retest, dose inferred, filed as 5.0)
smiles,measurement,setting,value
Cn1c(=O)c(-c2ccccc2)c(N=[N+]=[N-])c2ccccc21,growth inhibition,[1]; at 1.2 µM,-11%
same,growth inhibition,[1]; at 3.7 µM,-6%
same,growth inhibition,[1]; at 11.0 µM,3%
same,growth inhibition,[1]; at 33.0 µM,92% (active)
same,growth inhibition,[1]; at 100.0 µM,89% (active)
same,growth inhibition,[2]; at 1.2 µM,-38%
same,growth inhibition,[2]; at 3.7 µM,-26%
same,growth inhibition,[2]; at 11.0 µM,-25%
same,growth inhibition,[2]; at 33.0 µM,91% (active)
same,growth inhibition,[2]; at 100.0 µM,90% (active)
same,growth inhibition,[3]; at 1.2 µM,-15%
same,growth inhibition,[3]; at 3.7 µM,6%
same,growth inhibition,[3]; at 11.0 µM,10%
same,growth inhibition,[3]; at 33.0 µM,4%
same,growth inhibition,[3]; at 100.0 µM,-18%
same,growth inhibition,[4]; at 1.2 µM,1%
same,growth inhibition,[4]; at 3.7 µM,0%
same,growth inhibition,[4]; at 11.0 µM,32%
same,growth inhibition,[4]; at 33.0 µM,94% (active)
same,growth inhibition,[4]; at 100.0 µM,89% (active)
same,growth inhibition,[5]; at 1.2 µM,14%
same,growth inhibition,[5]; at 3.7 µM,7%
same,growth inhibition,[5]; [16],-22%
same,growth inhibition,[5]; at 11.0 µM,20%
same,growth inhibition,[5]; at 33.0 µM,92% (active)
same,growth inhibition,[5]; [17],94% (active)
same,growth inhibition,[5]; at 50.0 µM,82.7% (active)
same,growth inhibition,[5]; at 100.0 µM,92% (active)
same,growth inhibition,[6]; at 1.2 µM,-1%
same,growth inhibition,[6]; at 3.7 µM,-9%
same,growth inhibition,[6]; [16],-10%
same,growth inhibition,[6]; at 11.0 µM,4%
same,growth inhibition,[6]; at 33.0 µM,87% (active)
same,growth inhibition,[6]; [17],92% (active)
same,growth inhibition,[6]; at 50.0 µM,83.8% (active)
same,growth inhibition,[6]; at 100.0 µM,93% (active)
same,growth inhibition,[7]; at 1.2 µM,12%
same,growth inhibition,[7]; at 3.7 µM,4%
same,growth inhibition,[7]; at 11.0 µM,5%
same,growth inhibition,[7]; at 33.0 µM,93% (active)
same,growth inhibition,[7]; at 100.0 µM,89% (active)
same,growth inhibition,[8]; [16],61%
same,growth inhibition,[8]; [17],93% (active)
same,growth inhibition,[8]; at 50.0 µM,87.4% (active)
same,growth inhibition,[9]; at 1.2 µM,5%
same,growth inhibition,[9]; at 3.7 µM,-17%
same,growth inhibition,[9]; at 11.0 µM,13%
same,growth inhibition,[9]; at 33.0 µM,94% (active)
same,growth inhibition,[9]; at 100.0 µM,90% (active)
same,growth inhibition,[10]; [16],23%
same,growth inhibition,[10]; [17],89% (active)
same,growth inhibition,[10]; at 50.0 µM,86% (active)
same,growth inhibition,[11]; at 1.2 µM,26%
same,growth inhibition,[11]; at 3.7 µM,26%
same,growth inhibition,[11]; [16],-7%
same,growth inhibition,[11]; at 11.0 µM,35%
same,growth inhibition,[11]; at 33.0 µM,94% (active)
same,growth inhibition,[11]; [17],95% (active)
same,growth inhibition,[11]; at 50.0 µM,86.5% (active)
same,growth inhibition,[11]; at 100.0 µM,94% (active)
same,growth inhibition,[12]; at 1.2 µM,-35%
same,growth inhibition,[12]; at 3.7 µM,-29%
same,growth inhibition,[12]; at 11.0 µM,-9%
same,growth inhibition,[12]; at 33.0 µM,87% (active)
same,growth inhibition,[12]; at 100.0 µM,91% (active)
same,growth inhibition,[13]; at 1.2 µM,-11%
same,growth inhibition,[13]; at 3.7 µM,-13%
same,growth inhibition,[13]; at 11.0 µM,13%
same,growth inhibition,[13]; at 33.0 µM,91% (active)
same,growth inhibition,[13]; at 100.0 µM,92% (active)
same,growth inhibition,[14]; [16],-4%
same,growth inhibition,[14]; [17],94% (active)
same,growth inhibition,[14]; at 50.0 µM,83% (active)
same,growth inhibition,[15]; at 1.2 µM,7%
same,growth inhibition,[15]; at 3.7 µM,-5%
same,growth inhibition,[15]; at 11.0 µM,11%
same,growth inhibition,[15]; at 33.0 µM,93% (active)
same,growth inhibition,[15]; at 100.0 µM,85% (active)

# — PubChem BioAssay (NCI)
